Bioassay records: PubChem BioAssay, several laboratories
ABHD5 PLIN5 PPI: ABHD5-PLIN5 protein interaction inhibition. actives 0.78% (n = 360,000). Split G. princeps luciferase complementation, luminescence, 4 h. inhibition, % at 4 µM. Q00G26+Q8WTS1;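 active = inhibition above the mean inhibition across every tested compound plus 3 SD, cut at about 22% in these data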;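 also: 0% = DMSO only wells and the 100% control is not disclosed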
PRMT1 inh: inhibitors of human PRMT1; inhibition, % at 2.79 µM; recombinant PRMT1, activity-based probe fluorescence polarization; Q99873; actives 1.3% (n = 370,000);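 active = inhibition above about 21% made by adding two undisclosed values, limit read from the data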
Granule exo inh: blocks lytic granule exocytosis | TALL-104 LAMP-1 surface exposure, flow cytometry; cells stimulated with thapsigargin and PMA | inhibition, % at 10 µM | actives 0.66% (n = 360,000);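 active = inhibition above about 55%, limit read from the data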
TLR9-MyD88 inh: TLR9-MyD88 interaction inhibition. Q9NR96+Q99836. CHO BLA complementation TLR9-MyD88, CCF4 FRET ratio. inhibition, % at 4.98 µM. actives 0.21% (n = 340,000);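 active = inhibition above the mean over all tested compounds plus 3 SD, cut at about 21% in these data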;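 also: 0% = DMSO only wells and 100% = clavulanate BLA inhibitor control wells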
Target sequence (Q99836 whole entry, looked up): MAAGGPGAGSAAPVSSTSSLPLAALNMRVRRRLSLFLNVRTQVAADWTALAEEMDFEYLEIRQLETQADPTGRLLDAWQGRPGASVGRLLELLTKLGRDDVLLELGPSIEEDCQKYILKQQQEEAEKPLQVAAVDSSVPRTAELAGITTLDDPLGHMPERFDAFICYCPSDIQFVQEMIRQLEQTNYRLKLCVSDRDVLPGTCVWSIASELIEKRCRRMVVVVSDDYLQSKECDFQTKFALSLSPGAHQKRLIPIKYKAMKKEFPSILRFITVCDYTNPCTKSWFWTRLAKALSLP
Target sequence (Q9NR96 whole entry, looked up): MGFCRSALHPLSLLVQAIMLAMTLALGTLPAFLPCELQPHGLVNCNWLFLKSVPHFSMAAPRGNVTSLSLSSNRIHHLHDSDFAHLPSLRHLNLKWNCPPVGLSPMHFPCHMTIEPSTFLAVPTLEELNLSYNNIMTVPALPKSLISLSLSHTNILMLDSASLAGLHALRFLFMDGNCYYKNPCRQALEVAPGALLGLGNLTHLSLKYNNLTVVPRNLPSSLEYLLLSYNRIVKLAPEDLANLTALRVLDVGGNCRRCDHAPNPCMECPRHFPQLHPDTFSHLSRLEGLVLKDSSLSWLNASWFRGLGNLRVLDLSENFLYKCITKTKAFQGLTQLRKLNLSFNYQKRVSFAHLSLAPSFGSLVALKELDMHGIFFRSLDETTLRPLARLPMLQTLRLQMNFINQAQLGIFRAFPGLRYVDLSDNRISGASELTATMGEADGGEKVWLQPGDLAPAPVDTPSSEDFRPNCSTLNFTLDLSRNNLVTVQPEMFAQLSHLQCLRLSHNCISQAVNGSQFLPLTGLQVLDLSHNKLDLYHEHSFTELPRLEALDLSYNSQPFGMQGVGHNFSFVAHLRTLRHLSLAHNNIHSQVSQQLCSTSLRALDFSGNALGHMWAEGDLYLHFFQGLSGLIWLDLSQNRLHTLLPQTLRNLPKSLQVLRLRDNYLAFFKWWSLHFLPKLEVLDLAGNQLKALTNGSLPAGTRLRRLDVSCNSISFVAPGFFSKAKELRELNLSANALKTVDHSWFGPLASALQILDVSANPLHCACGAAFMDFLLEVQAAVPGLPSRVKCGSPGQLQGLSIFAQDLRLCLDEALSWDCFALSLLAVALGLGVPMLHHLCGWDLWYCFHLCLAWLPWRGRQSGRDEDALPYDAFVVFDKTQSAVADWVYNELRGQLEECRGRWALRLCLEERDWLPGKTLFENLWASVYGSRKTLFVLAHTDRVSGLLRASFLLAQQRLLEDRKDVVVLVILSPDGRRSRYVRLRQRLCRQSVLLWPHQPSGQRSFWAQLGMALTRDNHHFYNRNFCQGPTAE
TLR4-MyD88 BLA: TLR4-MyD88 interaction inhibition in cells | O00206+Q99836 | HeLa CL3-4 TLR4/MyD88 BLA complementation, FRET ratio | inhibition, % at 8.4 µM | actives 0.18% (n = 200,000) | AID 861; in the data active = inhibition above about 25%;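 also: 0% = vehicle and 100% = reference inhibitor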
NOD2 RIPK2 PPI: blocks binding of human NOD2 to RIPK2; AID 624267; CHO BLA complementation NOD2-RIPK2, CCF4 ratio; O43353; inhibition, % at 4.98 µM; actives 0.38% (n = 360,000); in the data active = inhibition above about 21%;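 also: 0% = vehicle only and 100% = reference blocker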
PRMT1 inh conf: confirmation of human PRMT1 inhibitors; recombinant His-PRMT1, activity-based probe fluorescence polarization; AID 687036; actives 42% (n = 3,300); inhibition, % at 2.79 µM; shares compounds with PRMT1 inh;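 active = mean inhibition across replicates above the hit cutoff derived for the earlier primary screen, cut at about 22% in these data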
* hit, by the source's call; / = not tested or not shown. Shown are actives, neighbours in structure and some others; about 2.6% of the full set was active somewhere.

SMILES	ABHD5 PLIN5 PPI	PRMT1 inh	Granule exo inh	TLR9-MyD88 inh	TLR4-MyD88 BLA	NOD2 RIPK2 PPI	PRMT1 inh conf
COC(=O)[C@]12C[C@H](CC(=O)N3CCN(C(=O)c4ccco4)CC3)C(=O)N(Cc3cccc4ccccc34)C1=C[C@H](C(C)C)O[C@@H]2C1CC1	/	-2	/	/	/	/	/
Cc1ccc(NC(=S)NC(=O)/C=C/c2ccco2)c(O)c1	6	28*	-3	5	-4	-8	18
Cn1cc(/C=C2\SC(=O)NC2=S)c2ccccc21	-1	28*	-6	0	4	-2	5
O=C(CSC1CC(=O)N(CCc2ccccc2)C1=O)Nc1cccc(Cl)c1 (stereo not given)	-13	54*	1	0	5	-10	54*
Cc1onc(-c2ccccc2)c1C(=O)NN=Cc1cc(Cl)cc(Cl)c1O	/	-1	/	/	/	/	/
Nc1nc2c(C(=O)N3CCCC3)nnn2c2ccccc12	/	3	/	/	/	/	/
S=c1[nH]c2cnc(Cl)nc2[nH]1	0	43*	1	-11	/	-7	34*
CCOc1ccc2nc3sc(C(=O)N4CCOCC4)c(N)c3cc2c1	0	28*	-2	3	-13	-3	3
CC(C)Cc1ccc(CN2CCCC(NC(=O)CCN3CCCCC3=O)C2)cc1 (stereo not given)	-8	-1	6	-10	/	-5	/
Brc1ccc(CN2CCN(c3ncc(Cc4ccccc4)cn3)CC2)cc1	/	1	/	/	/	/	/
C[C@H](NC(=O)[C@@H]1CSC2c3ccccc3C(=O)N21)C(=O)NCCc1ccccc1 (stereo not given in full)	-3	13	-2	6	/	5	/
O=C(CC1CCCC1)N[C@H](C(=O)N1CCC[C@H]1C(=O)NC1CCCC1)C1CCCCC1	/	-1	/	/	/	/	/
COc1ccc(CCNC(=O)c2ccc(CN3CCC(Cc4ccccc4)CC3)cc2)cc1	11	0	-3	0	12	1	/
COc1ccc(C2SCCN2C(=S)Nc2cccc(Cl)c2)cc1 (stereo not given)	-41	80*	1	9	-8	0	2
COc1ccc(S[C@]2(C(=O)N3CCN(c4ncccn4)CC3)CC(=O)N(C(=O)Nc3ccc(C)c(Cl)c3)[C@@H]2c2ccc(OC)cc2)cc1	/	0	/	/	/	/	/
COc1cccc(-c2cc3nc(-c4ccco4)cc(N4CCN(C(C)=O)CC4)n3n2)c1	/	50*	/	/	/	/	16
O=C(NCc1ccccc1)[C@@H]1CCCN1C(=O)[C@H]1CCCN1C(=O)c1ccc(Cl)c(Cl)c1	/	-3	/	/	/	/	/
Cc1ccc(NC(=S)Nc2ccccn2)cc1C	-5	3	-1	/	/	2	/
CCCC[n+]1c(C)sc2cc(OC)ccc21	1	30*	13	-1	0	-4	6
COc1ccc(C(C(=O)NC(C)(C)C)N(C(=O)CCC(=O)Nc2cc(C)on2)c2cccc(C)c2C)cc1 (stereo not given)	1	-1	14	-2	/	-8	/
O=C(Cc1cn(Cc2ccccc2)c2ccccc12)Nc1ccc(Oc2cccnc2)cc1	/	2	/	/	/	/	/
CCCCNC(=O)C[C@H]1C(=O)N(CCCOC)C2=CCCCC[C@]21C(=O)OC	/	-2	/	/	/	/	/
CCOc1cc(/C=N/O)ccc1OCc1ccc([N+](=O)[O-])cc1	10	-4	2	-7	-11	-2	/
C#CCN1c2ccccc2Sc2cccnc21	0	63*	-2	3	/	-3	13
CCC1CCCCN1S(=O)(=O)c1ccc(NC(=O)c2ccncc2)cc1 (stereo not given)	3	1	-2	-2	/	5	/
SMILES	ABHD5 PLIN5 PPI	PRMT1 inh	Granule exo inh	TLR9-MyD88 inh	TLR4-MyD88 BLA	NOD2 RIPK2 PPI	PRMT1 inh conf
CCc1cc2cc(C)c(C)cc2nc1SCC(=O)NNC(=O)c1ccco1	-7	29*	-4	-16	2	8	-2
C=CCN1C(=O)[C@@H](CC(=O)N2CCSCC2)[C@]2(C(=O)OCC)CCCCC/C=C/12	/	0	/	/	/	/	/
Cc1ccc(S(=O)(=O)N2CC3=C(c4ccccc4)CC4(C)C(=O)C(C)(C)CC4=C3C2)cc1 (stereo not given)	/	4	/	/	/	/	/
COc1ccc(NC(=S)NCCN2CCC(C)CC2)cc1Cl	-8	48*	1	-7	-5	-2	46*
CC(=O)NCCN=C(C)c1sc2ccccc2c1O	-5	25*	1	-3	-4	-1	21*
O=C(NCc1cccnc1)c1ccc2c(c1)N(Cc1ccccc1)CCS2	8	29*	4	6	/	7	7
O=C(/C=C/c1ccc(-c2ccccc2[N+](=O)[O-])o1)c1ccccc1	5	28*	-2	2	-3	-3	-2
Cc1ccc(C(=O)N(C)[C@H]2C[C@H]3c4[nH]c5c(-c6ccccc6)cccc5c4CCN3C(=O)[C@H]2[C@H](C)O)cc1	/	-1	/	/	/	/	/
O=C(NCc1ccccc1)c1nc(-c2c(F)cccc2F)oc1-c1ccccc1	-9	1	-2	/	/	-7	/
CCOC(=O)C1=CC[C@@H](c2ccccc2)C(C#N)(C#N)[C@H]1/C=C/c1ccccc1	/	-1	/	/	/	/	/
C=CCn1c(=O)c(C(=O)NC(C)c2ccccc2)c(O)c2ccccc21 (stereo not given)	-1	-1	-5	3	/	3	/
O=C1c2cccc3c([N+](=O)[O-])c(O)cc(c23)C(=O)N1Nc1ccccc1	5	1	2	-7	-1	4	/
Cn1cnnc1SCc1ccccc1	-6	-3	3	3	-10	-1	/
CC12CCC3C(CCC4CC(O)CCC43C)C1CC(O)C2 (stereo not given)	5	-4	1	-4	/	0	/
COc1ccc(S(=O)(=O)N(C)C[C@@H]2OCc3cn(nn3)CCCC(=O)N([C@H](C)CO)C[C@H]2C)cc1	8	1	1	/	/	-3	/
COC(=O)c1c(N)sc(C(=O)NCCc2ccccc2)c1C	-5	26*	-1	-1	/	5	30*
CCOC(=O)C1=C(C(=O)OCC)C2N(Cc3ccc(C(F)(F)F)cc3)c3ccccc3[C@@]23C[C@@H](C(=O)OC)N(S(=O)(=O)c2ccccc2C)C3=N1 (stereo not given in full)	/	-8	/	/	/	/	/
Cc1cc(-c2ccco2)n(CC(=O)NCCCc2ccccc2)n1	0	47*	0	4	0	-9	1
Cc1ccc(-c2nnc(SCC(=O)Nc3ccc(-c4nc5ccc(C)cc5s4)cc3)n2Cc2ccco2)cc1	/	34*	/	/	/	/	22*
O=C1CC(=Nc2ccc([N+](=O)[O-])cc2)NN1c1c(Cl)cc(Cl)cc1Cl	-4	35*	-1	2	/	-8	14
Cc1cc(C)n2c(Nc3ccc4c(c3)OCCO4)c(-c3ccc(C)o3)nc2n1	7	31*	2	2	4	-10	3
CCOc1ccc(S(=O)(=O)Nc2cc(SCC(=O)O)c(O)c3ccccc23)cc1	-18	65*	0	6	/	4	93*
